# Source: PubChem BioAssay (National Center for Advancing Translational Sciences (NCATS))
# KDM5B inh = KDM5B demethylase inhibition | Q9UGL1 | KDM5B demethylase, FDH-coupled NADH fluorescence (FDH is formaldehyde dehydrogenase) | Potency, µM (series often up to 57.7 µM), hits mostly inhibitors | 2.6% of 220,000 active | AID 1347165; active means well fitted inhibition curve with a large enough effect; further: 0% is about no effect; nearly all actives have a fitted effect of over 70% in size
# Target sequence (Q9UGL1 whole entry, looked up): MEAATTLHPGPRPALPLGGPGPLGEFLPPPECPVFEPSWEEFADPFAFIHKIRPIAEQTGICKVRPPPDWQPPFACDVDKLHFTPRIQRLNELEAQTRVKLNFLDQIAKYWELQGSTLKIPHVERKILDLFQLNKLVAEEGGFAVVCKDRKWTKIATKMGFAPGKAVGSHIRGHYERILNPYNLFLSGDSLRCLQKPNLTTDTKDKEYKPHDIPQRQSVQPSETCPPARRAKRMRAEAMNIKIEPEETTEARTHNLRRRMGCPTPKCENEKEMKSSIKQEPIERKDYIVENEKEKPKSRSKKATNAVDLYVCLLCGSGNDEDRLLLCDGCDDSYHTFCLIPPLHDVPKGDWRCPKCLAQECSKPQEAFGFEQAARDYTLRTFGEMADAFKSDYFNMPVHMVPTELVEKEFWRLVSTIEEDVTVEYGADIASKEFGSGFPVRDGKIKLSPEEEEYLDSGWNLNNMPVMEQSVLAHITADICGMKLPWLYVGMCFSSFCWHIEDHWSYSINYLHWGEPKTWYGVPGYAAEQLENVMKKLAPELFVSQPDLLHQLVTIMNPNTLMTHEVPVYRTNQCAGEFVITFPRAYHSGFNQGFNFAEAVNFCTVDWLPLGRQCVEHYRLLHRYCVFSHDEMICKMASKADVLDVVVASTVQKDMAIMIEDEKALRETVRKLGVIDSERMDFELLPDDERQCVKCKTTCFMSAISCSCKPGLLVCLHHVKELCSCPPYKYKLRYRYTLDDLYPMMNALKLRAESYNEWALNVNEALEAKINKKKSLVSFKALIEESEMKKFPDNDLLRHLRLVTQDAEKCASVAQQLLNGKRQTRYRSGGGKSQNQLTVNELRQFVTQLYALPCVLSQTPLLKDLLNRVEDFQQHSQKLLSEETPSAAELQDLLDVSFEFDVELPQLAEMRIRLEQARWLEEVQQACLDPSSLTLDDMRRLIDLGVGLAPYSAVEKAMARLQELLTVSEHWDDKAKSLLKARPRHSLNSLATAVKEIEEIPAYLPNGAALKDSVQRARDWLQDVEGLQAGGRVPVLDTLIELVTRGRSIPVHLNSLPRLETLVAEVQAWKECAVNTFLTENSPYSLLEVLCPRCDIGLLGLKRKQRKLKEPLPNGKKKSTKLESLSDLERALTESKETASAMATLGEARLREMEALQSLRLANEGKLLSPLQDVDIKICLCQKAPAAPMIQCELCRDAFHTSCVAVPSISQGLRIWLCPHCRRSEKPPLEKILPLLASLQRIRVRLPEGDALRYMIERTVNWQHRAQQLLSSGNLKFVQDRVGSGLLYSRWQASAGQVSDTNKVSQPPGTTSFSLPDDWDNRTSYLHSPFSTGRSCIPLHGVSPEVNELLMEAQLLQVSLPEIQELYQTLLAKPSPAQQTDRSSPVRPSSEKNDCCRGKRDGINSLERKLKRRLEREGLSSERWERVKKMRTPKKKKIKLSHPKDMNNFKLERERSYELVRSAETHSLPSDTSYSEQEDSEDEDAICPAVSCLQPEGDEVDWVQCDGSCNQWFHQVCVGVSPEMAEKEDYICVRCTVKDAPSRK
#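 KDM5BΔAP (200 nM final) in 50 mM HEPES pH 7.5, 0.01% Tween-20 was preincubated 10 min at RT with compound over a concentration range. Substrate mix (H3K4me3 12.5 µM, α-KG 25 µM, Fe²⁺, ascorbate, NAD⁺, FDH) was added, and NADH fluorescence change over 30 min gave dose-response curves.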
# * hit, by the source's call; i = inactive. Only a selection was taken, and hits are over-represented in it overall. Potency means the concentration at half of the fitted maximal effect.
SMILES,KDM5B inh
O=C(O)CCNS(=O)(=O)c1ccc(F)cc1,i
CCn1c2c(c(=O)n1-c1ccccc1)CCN(C(=O)CCc1cccnc1)C2,i
O=c1oc2ccccc2c(NC2CCCCC2)c1NS(=O)(=O)c1ccccc1,i
CC(C)CCNC(=O)CSCc1coc(-c2ccc(Cl)cc2)n1,i
CCCOCCc1nc2c([nH]1)CC(C)(C)CNC2=O,i
CCCNc1c(NC(=O)c2ccccc2OC)c(=O)oc2ccccc12,i
COCCNC(=O)c1ccc2c(c1)N(C)C(CC(=O)NC(C)C)CO2 (stereo not given),20µM*
COc1ccc(C(=O)NC2CCc3nn(CC4CC4)c(=O)n3CC2)c(C)c1 (stereo not given),i
O=C(Nc1ccc(Cl)c(Cl)c1)C1CCCN(c2ncnc3nc[nH]c23)C1 (stereo not given),i
COc1ccc2nc(NC(=O)c3cc(-c4ccc(C)c(C)c4)on3)sc2c1,i
CC(C)CNC(=O)CCNC(=O)c1ccc(C(C)(C)C)cc1,i
COc1ccccc1C(=O)NCc1c[nH]c2ncccc12,i
OC1(CN2CCC(CCn3cccn3)CC2)CCNC1 (stereo not given),i
Cc1cn2nc(C(=O)NCCc3cccs3)cc2c(N2CCCC2)n1,i
COc1ccc(Cl)cc1NC(=O)CSc1nncn2c1cc1oc(C)cc12,i
CC1CCN(C(=O)COc2ccccc2-c2noc(-c3ccccc3F)n2)CC1,i
CCc1c(C)sc(NC(C)=O)c1C#N,i
O=C1NC2(CCN(S(=O)(=O)c3ccccc3)CC2)N=C1c1cccs1,i
CCc1ccc(NC(=O)C(C)C2CCOCC2)cc1 (stereo not given),i
CC(NC(=O)c1ccccc1Cc1ccccc1)c1ccncc1 (stereo not given),i
CCOc1ccc(CC(=O)N2CCC(Cc3nc(-c4ccc(OC)cc4)no3)CC2)cc1,i
N#Cc1cccc(NC(=O)c2ccc3c(c2)NC(=O)CS3)c1,i
COc1ccc(-c2nc(C3CC3)nc3c2CCN(Cc2ccsc2)CC3)cc1,79.4µM*
O=C(CN1CCN(Cc2cnc(-c3ccccn3)nc2)CC1)N1CCCC1,i
O=C1CC(c2ccccc2)N(C(=O)CNC(=O)c2cnccn2)CCCCCN1 (stereo not given),i
SMILES,KDM5B inh
O=C(O)CCNc1c(-c2ccc(F)cc2)nc2cnccn12,28.2µM*
COc1ccc(NC(=O)C2(C)CN(C)Cc3ccc(NCc4ccccc4)nc32)cn1 (stereo not given),31.6µM*
N#CC(C#N)=CNc1nc(-c2ccc3c(c2)CCCC3)cs1,i
O=C(O)c1occc1-c1cccs1,i
COc1ccccc1C(=O)NC1CCC(C)CC1 (stereo not given),i
CC(C)CCN1CCNC(=O)C1CC(=O)N(Cc1cnn(C)c1)C1CC1 (stereo not given),15.8µM*
O=C(Nc1cccc(F)c1)N1Cc2[nH]cnc2C[C@H]1c1nc(-c2ccc(C(F)(F)F)cc2)no1,i
N#Cc1ccc(COC(=O)CSC(=S)N2CCOCC2)cc1,i
CCCCN(C)C(=O)CSc1nc2ccsc2c(=O)n1-c1ccccc1F,i
Cc1ccc(CC(=O)Nc2ccc(C(=O)N3CCCCC3)cc2)cc1,i
O=C(CN1CC2CC(C1)[C@H]1CCCC(=O)N1C2)NCCCN1CCCc2ccccc21 (stereo not given in full),14.1µM*
O=C(O)CCNS(=O)(=O)c1cccc(C(F)(F)F)c1,i
COc1cc(F)ccc1-c1ccnc2nc(Cc3ccc(F)cc3)nn12,28.2µM*
CC(C)(C)c1cc(-c2nc3ccccc3[nH]2)cc(C(C)(C)C)c1O,i
Cc1noc(C)c1-c1cc2c(cc(C)n2CCN(C)C)c(-c2ccc(CO)cc2)n1,25.1µM*
COc1ccc(-c2c(C)c3cc(OS(=O)(=O)c4ccccc4)ccc3oc2=O)cc1,i
c1ccc(CN2CCc3c(sc4ncnc(N5CCOCC5)c34)C2)cc1,i
COc1cccc(-c2nnc(SCC(=O)Nc3ccc4c(c3)OCO4)n2-n2cccc2)c1,i
Cc1ccc(C)c(/C=N/Nc2cc(C(F)(F)F)ccc2Cl)c1,i
Cc1ccsc1C(=O)N1CCCn2cc(-c3cccc(C#N)c3)nc21,14.1µM*
CN(C)C(=O)c1ccc2cncn2c1,31.6µM*
COc1cc2c(cc1OC)C(C[C@H]1CN(C(=O)c3ccc(F)cc3)CC[C@H]1CC(=O)O)=NCC2,i
N#CCCN(C(=S)Nc1ccc(SC(F)F)cc1)c1ccccc1,i
O=C(Nc1cccc(F)c1)N1CCc2c(c3ccccc3n2CC2CC2)C1,22.4µM*
COc1ccc(-c2c(NC(=O)c3ccc([N+](=O)[O-])cc3)oc3ccccc3c2=O)cc1OC,i
SMILES,KDM5B inh
CCOc1cc2nc(-c3ccc(OC)c(OC)c3)nc(N3CCC(C)CC3)c2cc1OC,i
CN(C)C[C@@H]1CN(c2ccncn2)C[C@H]1NC(=O)c1ccc(F)cc1Cl,i
CC(C)CC(=O)Nc1ccc2oc(-c3cccc(Cl)c3)nc2c1,i
CC(Sc1ccc(C(C)(C)C)cc1)C(=O)NC(C)(C)C (stereo not given),i
COc1ccc(Cl)cc1-c1ccc2c(c1)C(=O)N1C[C@@H](NS(=O)(=O)c3ccc(F)cc3)C[C@H]1C(=O)N2,31.6µM*
Cc1ccccc1CC(=O)NCC(C)C,i
OC1(c2csc(CN3CCOCC3)n2)CCN(Cc2ccccc2F)CC1,i
CCCCCOC(=O)c1c(C)oc2cc(C)c(NS(=O)(=O)c3cccs3)cc12,i
COC(=O)c1cccc(OC(=O)c2ccccc2C)c1,i
COCCNC(=O)C(NC(=O)c1cccs1)C1CCN(C(=O)c2cccs2)CC1 (stereo not given),i
Cc1[nH]c2ccc(F)cc2c1CC(=O)N1CCCC1,i
Cc1ncsc1CCC(=O)N1CCC2(CCNCC2)CC1,i
Cn1nccc1C(=O)NCC1CCCCC(=O)N1 (stereo not given),i
O=C(Nc1ccccc1)N[C@H]1C[C@H]2C(=O)NC[C@@H](CCC(=O)N3CCN(c4ccccn4)CC3)N2C1,25.1µM*
COc1ccc(-c2noc(-c3cccn3CC(=O)Nc3cc(C)ccc3OC)n2)cc1F,i
O=C(NCCc1ccccn1)C(F)(F)c1ccccc1,i
c1ccc(-c2ccnc3nc(C4CCC4)nn23)cc1,28.2µM*
COc1ccc(CCC(=O)N2CCC(Cc3nc(C4CC4)n[nH]3)CC2)cc1,20µM*
CN(C)Cc1nnc(C2CC(NC(=O)c3ccc4c(c3)CCC4)C2)n1C (stereo not given),i
O=C(Cc1ccccc1)N1CCC(Cc2nc(-c3ccccc3)n[nH]2)CC1,i
CN(C)C(=O)c1ccc(-c2nnc3ccc(NC(=O)C4CCC4)cn23)cc1,22.4µM*
COc1ccc(NC(=O)c2ccc3c(c2)OCC(=O)N(C)C3)c(F)c1,i
O=C(CC[C@@H]1CNC(=O)[C@@H]2C[C@H](NC(=O)Nc3cccc(Cl)c3)CN12)NCc1cccnc1,i
CN(c1ccccc1)c1ccc2c(n1)CN(Cc1ccccc1)C(=O)CO2,35.5µM*
COc1ccc(CN2CC[C@H](c3nc4ccc(C)cc4[nH]3)C2)cc1,i
CNC(=O)c1ccc(OCc2nc(C(C)C)no2)cc1,i
COc1ccc(C)cc1NC(=O)c1cnc(N2CCOCC2)c2ccccc12,i
Cc1cccc(NC(=O)c2ccccc2SCC(=O)NCc2ccco2)c1,i
